Reference: PubChem BioAssay (EPA / NIEHS)
Values joined by “and” are separate entries in the source; they are usually repeats but may differ in a detail not shown here. Identical values can stand only once. Inconclusive results are not listed. Active and inactive are the calls of the source. The calls were made as follows: active = hit-call score of the fitted dose curve at least 0.9, where 1 is the maximum; inconclusive = response in the unintended direction; inactive = score below 0.9.

Legend:
[1] = molecular target: human Dopamine Receptor D2 (DRD2), DRD2 (gene 1813) (UniProt P14416); test: NVS_GPCR_hDRD2s: NovaScreen (NVS) G Protein-Coupled Receptor Assay for human Dopamine Receptor D2 (DRD2) (AID 2283266)
Summary of the method: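 Test compound (25 uM, duplicate in the primary screen; concentration series at follow-up) competed with radioligand for human DRD2 in CHO-derived membrane protein. Filter-based scintillation counting was done 1.5 hours after dosing, with loss of signal analysed against DMSO.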

[2] = molecular target: D(1A) dopamine receptor (Homo sapiens) (UniProt P21728); test: NVS_GPCR_hDRD1: NovaScreen (NVS) G Protein-Coupled Receptor Assay for human Dopamine Receptor D1 (DRD1) (AID 2283269)
Summary of the method: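 HEK293-derived receptor preparation; radioligand competitive displacement; 1 h; filtration + scintillation counting. DMSO = negative control/baseline. Primary: 25 uM, duplicate; secondary: concentration–response for actives.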

[3] = molecular target: human Adrenergic, Alpha 2c Receptor (Adra2C), ADRA2C (gene 152) (UniProt P18825); test: NVS_GPCR_hAdra2C: NovaScreen (NVS) G Protein-Coupled Receptor Assay for human Adrenergic, Alpha 2c Receptor (Adra2C) (AID 2283259)
Summary of the method: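 Screened first in duplicate at 25 uM, with actives then run as concentration series. Membranes from Sf9 cells were exposed for 1 h, and displacement of radioligand was counted after filtration, using DMSO as baseline.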

[4] = molecular target: Beta-2 adrenergic receptor (Homo sapiens) (UniProt P07550); test: NVS_GPCR_hAdrb2: NovaScreen (NVS) G Protein-Coupled Receptor Assay for human Adrenergic, Beta 2 Receptor (Adrb2) (AID 2283261)
Summary of the method: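 Compounds screened in duplicate at 25 uM, then actives in concentration series. Human beta-2 receptor from CHO material, cell-free; radioligand displacement after 1 h measured by filtration and scintillation against DMSO baseline.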

[5] = molecular target: human Adrenergic, Beta 3 Receptor (Adrb3), ADRB3 (gene 155) (UniProt P13945); test: NVS_GPCR_hAdrb3: NovaScreen (NVS) G Protein-Coupled Receptor Assay for human Adrenergic, Beta 3 Receptor (Adrb3) (AID 2283262)
Summary of the method: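 A cell-free filter binding assay read by scintillation counting, with displacement of a specific radioligand measured after 1 hour. The receptor source was SK-N-MC extracts (cells pretreated with isoproterenol and 8-bromo-cAMP). Compounds were first tested at 25 uM in duplicate and then in concentration series.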

[6] = molecular target: Type-1 angiotensin II receptor (Homo sapiens) (UniProt P30556); test: NVS_GPCR_hAT1: NovaScreen (NVS) G Protein-Coupled Receptor Assay for human Angiotensin II receptor type 1 (AT1) (AID 2283263)
Summary of the method: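 Hits from a 25 uM duplicate screen (threshold e.g. 30% inhibition) were run in concentration-response with 50 uM top concentration. Displacement of specific radioligand from KAN-TS membrane preparations measured after 3 h by filter scintillation, DMSO as baseline.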

[7] = molecular target: human Dopamine Receptor D4.4 (DRD4.4), DRD4 (gene 1815) (UniProt P21917); test: NVS_GPCR_hDRD4.4: NovaScreen (NVS) G Protein-Coupled Receptor Assay for human Dopamine Receptor D4.4 (DRD4.4) (AID 2283264)
Experimental: NVS_GPCR_hDRD4.4 is a biochemical, single-readout assay that uses extracted gene-proteins from CHO in a cell-free assay. Measurements were taken 1 hour after chemical dosing in a 96-well plate.NVS_GPCR_hDRD4.4 is one of one assay component(s) measured or calculated from the NVS_GPCR_hDRD4.4 assay. It is designed to make measurements of radioligand binding, a form of binding reporter, as detected with scintillation counting signals by Filter-based radiodetection technology.Data from the assay component NVS_GPCR_hDRD4.4 was analyzed into 1 assay endpoint. This assay endpoint, NVS_GPCR_hDRD4.4, was analyzed in the positive analysis fitting direction relative to DMSO as the negative control and baseline of activity. Using a type of binding reporter, loss-of-signal activity can be used to understand changes in the binding as they relate to the gene DRD4. Furthermore, this assay endpoint can be referred to as a primary readout, because the performed assay has only produced 1 assay endpoint. To generalize the intended target to other relatable targets, this assay endpoint is annotated to the gpcr intended target family, where the subfamily is rhodopsin-like receptor.
Binding assays used specific radioligands (tritiated, iodinated) with non-radioactive competitive displacement ligands in agonist or antagonist protocols (as indicated) and various reference compounds and inhibitors to titrate specific binding to receptors and transporters. Most enzyme assays (CYPs, kinases, phosphatases, proteases, HDACs) used recombinant protein and specific substrates (fluorescence mostly, some colorimetric and radioactive) and inhibitors, followed by a biochemical separation of substrate and product. All assays for the biochemical HTS were initially run in duplicate at a single concentration (10 uM for CYP450 assays and 25 uM for all others). […] Each assay was run with positive and negative controls, and concurrent controls on every plate. The follow-up (secondary) screen tested active chemical-pairs in concentration series, as well as a few additional assays not tested in the primary screen, some selected negative inactives, and several cases re-run in the concentration series for confirmatory purposes.

[8] = molecular target: human Endothelin Receptor Type A (ETA), EDNRA (gene 1909) (UniProt P25101); test: NVS_GPCR_hETA: NovaScreen (NVS) G Protein-Coupled Receptor Assay for human Endothelin Receptor Type A (ETA) (AID 2283265)
Summary of the method: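 Binding of radioligand to membrane protein extracted from SH-SY5Y cells was read by filtration and scintillation after 3 h. Compounds were screened at 25 uM in duplicate, with hits followed up in singleton concentration series to 50 uM.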

[9] = molecular target: human Endothelin Receptor Type B (ETB), EDNRB (gene 1910) (UniProt P24530); test: NVS_GPCR_hETB: NovaScreen (NVS) G Protein-Coupled Receptor Assay for human Endothelin Receptor Type B (ETB) (AID 2283267)
Summary of the method: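 Filter-based scintillation readout of radioligand displacement, 4 h, using membranes from human astrocytoma cells. Actives from a 25 uM duplicate screen were retested in concentration-response (top 50 uM) relative to DMSO baseline.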

[10] = molecular target: human Histamine 1 Receptor (H1), HRH1 (gene 3269) (UniProt P35367); test: NVS_GPCR_hH1: NovaScreen (NVS) G Protein-Coupled Receptor Assay for human Histamine 1 Receptor (H1) (AID 2283268)
Summary of the method: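 Filter-based scintillation detection of radioligand binding to human H1, 1 h incubation; chemicals screened in duplicate at 25 uM, then concentration-response; signal loss relative to DMSO taken as activity.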

Chain of human Histamine 1 Receptor (H1), HRH1 (gene 3269) (P35367 whole entry, looked up): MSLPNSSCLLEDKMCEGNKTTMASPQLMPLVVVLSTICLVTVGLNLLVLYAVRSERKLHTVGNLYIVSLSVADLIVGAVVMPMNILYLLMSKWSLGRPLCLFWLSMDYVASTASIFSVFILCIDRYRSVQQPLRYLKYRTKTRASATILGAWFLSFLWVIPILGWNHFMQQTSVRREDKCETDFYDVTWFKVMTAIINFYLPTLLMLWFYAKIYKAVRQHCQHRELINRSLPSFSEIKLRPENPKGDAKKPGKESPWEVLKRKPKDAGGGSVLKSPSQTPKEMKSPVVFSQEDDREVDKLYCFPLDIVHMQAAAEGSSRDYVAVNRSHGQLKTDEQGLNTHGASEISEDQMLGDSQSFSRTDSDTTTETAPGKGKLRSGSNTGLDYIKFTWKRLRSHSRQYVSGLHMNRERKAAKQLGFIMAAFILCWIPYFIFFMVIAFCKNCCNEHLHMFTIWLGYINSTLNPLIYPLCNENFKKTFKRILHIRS
Chain of human Dopamine Receptor D2 (DRD2), DRD2 (gene 1813) (P14416 whole entry, looked up): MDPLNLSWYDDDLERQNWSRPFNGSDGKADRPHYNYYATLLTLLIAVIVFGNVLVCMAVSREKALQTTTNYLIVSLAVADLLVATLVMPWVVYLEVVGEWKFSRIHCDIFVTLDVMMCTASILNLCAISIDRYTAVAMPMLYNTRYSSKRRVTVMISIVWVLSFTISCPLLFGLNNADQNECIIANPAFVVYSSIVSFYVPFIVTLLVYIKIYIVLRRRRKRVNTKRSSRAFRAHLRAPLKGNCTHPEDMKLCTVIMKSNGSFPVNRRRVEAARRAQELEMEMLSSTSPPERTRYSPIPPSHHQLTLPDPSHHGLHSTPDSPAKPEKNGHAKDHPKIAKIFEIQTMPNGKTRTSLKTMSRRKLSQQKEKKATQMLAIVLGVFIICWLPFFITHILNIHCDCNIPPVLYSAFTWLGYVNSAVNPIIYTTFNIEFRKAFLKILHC
Chain of human Adrenergic, Alpha 2c Receptor (Adra2C), ADRA2C (gene 152) (P18825 whole entry, looked up): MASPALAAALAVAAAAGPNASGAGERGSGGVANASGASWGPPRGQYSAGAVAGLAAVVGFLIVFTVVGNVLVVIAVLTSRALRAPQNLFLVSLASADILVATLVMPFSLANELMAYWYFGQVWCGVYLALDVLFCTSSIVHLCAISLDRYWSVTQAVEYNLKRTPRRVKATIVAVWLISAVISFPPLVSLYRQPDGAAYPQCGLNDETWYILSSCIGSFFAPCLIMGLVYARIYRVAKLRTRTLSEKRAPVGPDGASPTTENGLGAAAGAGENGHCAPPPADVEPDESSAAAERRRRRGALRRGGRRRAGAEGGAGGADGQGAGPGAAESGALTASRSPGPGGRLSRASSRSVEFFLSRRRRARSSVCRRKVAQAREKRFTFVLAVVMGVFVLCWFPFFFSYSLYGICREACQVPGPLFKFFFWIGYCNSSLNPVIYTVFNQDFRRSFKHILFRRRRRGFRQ
Chain of human Adrenergic, Beta 3 Receptor (Adrb3), ADRB3 (gene 155) (P13945 whole entry, looked up): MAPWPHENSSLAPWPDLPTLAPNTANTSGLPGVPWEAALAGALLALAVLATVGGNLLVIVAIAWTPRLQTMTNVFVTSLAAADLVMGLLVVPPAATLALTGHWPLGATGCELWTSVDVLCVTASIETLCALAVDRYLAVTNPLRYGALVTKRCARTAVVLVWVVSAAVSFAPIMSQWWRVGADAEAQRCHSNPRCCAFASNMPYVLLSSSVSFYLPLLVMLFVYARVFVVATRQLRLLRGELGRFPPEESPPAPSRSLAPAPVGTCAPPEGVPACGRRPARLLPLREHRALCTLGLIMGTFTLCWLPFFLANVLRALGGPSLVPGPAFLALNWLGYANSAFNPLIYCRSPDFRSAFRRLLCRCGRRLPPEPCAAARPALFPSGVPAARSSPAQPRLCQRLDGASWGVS
Chain of D(1A) dopamine receptor (Homo sapiens) (P21728 whole entry, looked up): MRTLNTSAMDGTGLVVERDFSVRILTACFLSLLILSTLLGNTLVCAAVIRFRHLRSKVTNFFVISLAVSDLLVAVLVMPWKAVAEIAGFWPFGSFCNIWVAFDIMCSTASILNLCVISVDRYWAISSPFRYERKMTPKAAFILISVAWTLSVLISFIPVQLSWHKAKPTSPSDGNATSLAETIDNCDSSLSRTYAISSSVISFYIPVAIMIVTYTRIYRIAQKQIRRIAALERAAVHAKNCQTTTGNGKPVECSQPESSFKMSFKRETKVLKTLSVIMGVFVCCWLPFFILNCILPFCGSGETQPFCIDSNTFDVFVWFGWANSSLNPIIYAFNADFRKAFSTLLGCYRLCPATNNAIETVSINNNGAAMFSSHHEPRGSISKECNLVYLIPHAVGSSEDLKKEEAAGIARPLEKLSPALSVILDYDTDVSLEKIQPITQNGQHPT
Chain of Beta-2 adrenergic receptor (Homo sapiens) (P07550 whole entry, looked up): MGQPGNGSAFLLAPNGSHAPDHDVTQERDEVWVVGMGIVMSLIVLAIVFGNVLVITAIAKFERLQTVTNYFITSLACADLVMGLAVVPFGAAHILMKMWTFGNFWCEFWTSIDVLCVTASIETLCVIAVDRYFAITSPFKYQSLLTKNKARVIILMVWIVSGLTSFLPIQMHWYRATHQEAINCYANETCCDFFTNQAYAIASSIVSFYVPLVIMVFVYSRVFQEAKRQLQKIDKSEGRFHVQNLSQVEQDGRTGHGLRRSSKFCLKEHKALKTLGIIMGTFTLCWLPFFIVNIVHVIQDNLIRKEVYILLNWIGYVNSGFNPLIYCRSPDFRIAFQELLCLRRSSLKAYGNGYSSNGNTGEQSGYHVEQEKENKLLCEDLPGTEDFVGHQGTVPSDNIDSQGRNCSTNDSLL
Chain of human Dopamine Receptor D4.4 (DRD4.4), DRD4 (gene 1815) (P21917 whole entry, looked up): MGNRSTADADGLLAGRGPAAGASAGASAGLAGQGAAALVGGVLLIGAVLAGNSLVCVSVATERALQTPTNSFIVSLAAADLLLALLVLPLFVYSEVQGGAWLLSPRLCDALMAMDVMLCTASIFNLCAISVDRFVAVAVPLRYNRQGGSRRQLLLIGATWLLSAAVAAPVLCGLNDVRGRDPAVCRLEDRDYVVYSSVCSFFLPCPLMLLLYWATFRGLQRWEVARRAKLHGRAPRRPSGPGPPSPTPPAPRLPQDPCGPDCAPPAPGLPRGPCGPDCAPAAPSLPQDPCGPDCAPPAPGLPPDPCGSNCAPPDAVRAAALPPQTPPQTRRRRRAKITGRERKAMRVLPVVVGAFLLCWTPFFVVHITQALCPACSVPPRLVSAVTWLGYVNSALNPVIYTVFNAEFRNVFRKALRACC
Chain of Type-1 angiotensin II receptor (Homo sapiens) (P30556 whole entry, looked up): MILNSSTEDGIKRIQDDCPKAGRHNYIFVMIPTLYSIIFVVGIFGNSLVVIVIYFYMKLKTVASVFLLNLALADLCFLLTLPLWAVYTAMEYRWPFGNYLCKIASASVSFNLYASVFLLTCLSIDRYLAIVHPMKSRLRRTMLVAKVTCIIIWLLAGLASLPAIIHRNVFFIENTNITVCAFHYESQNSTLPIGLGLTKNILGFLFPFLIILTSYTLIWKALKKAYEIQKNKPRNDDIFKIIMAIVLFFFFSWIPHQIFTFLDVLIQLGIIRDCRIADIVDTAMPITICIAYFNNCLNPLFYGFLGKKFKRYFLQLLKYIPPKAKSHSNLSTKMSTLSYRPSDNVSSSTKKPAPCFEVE
Chain of human Endothelin Receptor Type A (ETA), EDNRA (gene 1909) (P25101 whole entry, looked up): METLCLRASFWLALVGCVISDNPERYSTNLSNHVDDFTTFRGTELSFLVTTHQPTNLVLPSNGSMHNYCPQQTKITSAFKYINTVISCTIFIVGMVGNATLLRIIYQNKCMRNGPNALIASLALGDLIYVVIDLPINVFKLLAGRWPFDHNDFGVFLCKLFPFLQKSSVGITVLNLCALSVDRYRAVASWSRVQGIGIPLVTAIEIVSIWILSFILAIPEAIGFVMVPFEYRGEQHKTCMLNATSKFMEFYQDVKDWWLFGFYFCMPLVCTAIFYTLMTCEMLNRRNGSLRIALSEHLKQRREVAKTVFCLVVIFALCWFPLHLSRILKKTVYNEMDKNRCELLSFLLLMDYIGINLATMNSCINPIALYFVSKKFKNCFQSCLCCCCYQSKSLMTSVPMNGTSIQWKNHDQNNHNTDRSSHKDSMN
Chain of human Endothelin Receptor Type B (ETB), EDNRB (gene 1910) (P24530 whole entry, looked up): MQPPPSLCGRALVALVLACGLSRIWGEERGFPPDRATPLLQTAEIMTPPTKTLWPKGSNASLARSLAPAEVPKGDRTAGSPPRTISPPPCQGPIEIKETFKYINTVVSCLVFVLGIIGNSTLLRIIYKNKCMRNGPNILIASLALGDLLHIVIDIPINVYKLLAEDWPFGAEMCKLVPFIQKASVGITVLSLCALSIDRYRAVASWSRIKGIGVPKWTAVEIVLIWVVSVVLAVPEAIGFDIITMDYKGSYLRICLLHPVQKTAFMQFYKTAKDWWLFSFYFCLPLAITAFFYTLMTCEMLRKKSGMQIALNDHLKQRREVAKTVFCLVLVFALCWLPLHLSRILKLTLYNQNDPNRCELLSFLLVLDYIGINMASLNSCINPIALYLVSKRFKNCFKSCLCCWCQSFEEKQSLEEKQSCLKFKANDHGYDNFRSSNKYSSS

Compound: CCOP(=S)(OCC)SCSP(=S)(OCC)OCC
- outcome [1]: inactive

Compound: Oc1c(I)cc(I)cc1I
- outcome [2]: inactive

Compound: O=C(O)C(F)(F)C(F)(F)C(F)(F)C(F)(F)C(F)(F)C(F)(F)C(F)(F)C(F)(F)C(F)(F)C(F)(F)F
- AC50 [3]: 4.5 µM (active)
- AC50 [1]: 11 µM (active)
- outcome [2]: inactive

Compound: C=C(C)C(=O)[O][Sn]([CH2]CCC)([CH2]CCC)[CH2]CCC
- AC50 [3]: 0.281 µM (active)
- AC50 [4]: 4.57 µM (active)
- AC50 [5]: 25 µM (active)
- AC50 [6]: 2.23 µM (active)
- AC50 [7]: 1.75 µM (active)
- AC50 [8]: 0.697 µM (active)
- AC50 [1]: 0.363 µM (active)
- AC50 [9]: 14.8 µM (active)
- AC50 [10]: 1.96 µM (active)
- AC50 [2]: 0.326 µM (active)

Compound: COc1cc(-c2ccc(N)c(OC)c2)ccc1N
- AC50 [7]: 16.7 µM (active)
- AC50 [1]: 5.28 µM (active) and 9.98 µM (active)

Compound: CCOC(=O)/C=C(C)/C=C/C[C@@H](C)CCCC(C)C
- AC50 [2]: 32.1 µM (active)

Compound: CCN1CCC2(CC1)COc1cc3c(cc12)N(C(=O)c1ccc(-c2ccc(-c4nnc(C)o4)cc2C)cc1)CC3
- AC50 [3]: 14.3 µM (active)
- AC50 [4]: 23.4 µM (active)
- outcome [5]: inactive
- outcome [7]: inactive
- AC50 [10]: 32.2 µM (active)
- AC50 [2]: 5.49 µM (active)

Compound: Nc1cccc2ccccc12
- AC50 [2]: 37.8 µM (active)

Compound: CN(C)N=O
- outcome [5]: inactive

Compound: O=C(c1ccccc1)C(Cl)Cl
- outcome [2]: inactive

Compound: CC(=O)[O][Hg][c]1ccccc1
- AC50 [3]: 0.252 µM (active)
- AC50 [4]: 0.934 µM (active)
- AC50 [5]: 6.02 µM (active)
- AC50 [6]: 15.1 µM (active)
- AC50 [7]: 0.794 µM (active)
- AC50 [8]: 1.07 µM (active)
- AC50 [1]: 0.428 µM (active)
- AC50 [10]: 1.18 µM (active)
- AC50 [2]: 0.104 µM (active)

Compound: CCC(=O)C(CC(C)N(C)C)(c1ccccc1)c1ccccc1 (configuration not stated)
- outcome [3]: inactive
- outcome [5]: inactive
- AC50 [1]: 5.6 µM (active)
- AC50 [10]: 7.25 µM (active)

Compound: CC(C)(C)CC(C)(C)c1ccc(O)cc1
- AC50 [3]: 25 µM (active)

Compound: O=C1C2(Cl)C3(Cl)C4(Cl)C(Cl)(Cl)C5(Cl)C3(Cl)C1(Cl)C5(Cl)C24Cl (configuration not stated)
- outcome [2]: inactive
